# Data published in ChEMBL document CHEMBL3988442, “University of Dundee, Small-Polar-MMV Screening Library” (2021).
# The whole screen tested about 69,000 compounds, of which about 1,000 (1.4%) showed an effect of 50% or more. Shown is part of a subset that was picked to be rich in strong results.
# Tested on: Leishmania donovani
# Test: Leishmania intramacrophage assay
# Format: functional, organism-based
# Set-up: scale not given: in the data most compounds retested in dose-response had high values
structure (smiles),measurement,setting,value
Cc1ncc(CNC(CCO)C2CCCCC2)s1 (configuration not stated),Percent Effect,"30.3 µM, […]",-3.67%
Cc1nc(CN2C(=O)C[C@@H]3[C@@H]2CCN3S(C)(=O)=O)cs1,Percent Effect,"30.3 µM, […]",-12.74%
Cc1nnc([C@@H]2C[C@H]3CN(C(=O)C4CC4)C[C@H]3O2)[nH]1,Percent Effect,"30.3 µM, […]",15.1%
Cc1cccc(C(C(=O)NC(C)(C)CN2CCOCC2)N(C)C)c1 (configuration not stated),Percent Effect,"30.3 µM, […]",-45.9%
Cc1cccc(C(C(=O)NC(C)(C)CN2CCCC2)N(C)C)c1 (configuration not stated),Percent Effect,"30.3 µM, […]",64.22%
Cc1ccc(C(C(=O)NC(C)(C)CN2CCCC2)N(C)C)cc1 (configuration not stated),Percent Effect,"30.3 µM, […]",-34.55%
CCN(Cc1ccc2c(c1)OCO2)C(=O)NC(C)Cn1cccn1 (configuration not stated),Percent Effect,"30 µM, 30.03 µM",-8.819%
O=C1CCC(c2ccccc2)=NN1CN1CCCCCC1,Percent Effect,"30.3 µM, […]",54.14%
O=C1CCC(c2ccc(Cl)cc2)=NN1CN1CCSCC1,Percent Effect,"30.3 µM, […]",35.07%
O=C1CCC(c2ccc(Cl)cc2)=NN1CN1CCCCCC1,Percent Effect,"30.3 µM, […]",-2.466%
Cc1cc2ccccc2n1CCC(=O)NCCCc1nnc(N)s1,Percent Effect,"30.3 µM, […]",18.88%
Cc1cc(C(F)F)nn1C(C)C(=O)NCc1ncc[nH]1 (configuration not stated),Percent Effect,"30.3 µM, […]",43.47%
CCn1nc(C)c(CN2CCC(c3ccc(C(=O)O)cc3)C2)c1C (configuration not stated),Percent Effect,"30.3 µM, […]",54.96%
CCn1nc(C)c(CN2CCCC(c3ccc(C(=O)O)cc3)C2)c1C (configuration not stated),Percent Effect,"30.3 µM, […]",17.25%
Cc1nn(C)c(C)c1CN1CCCC(c2ccc(C(=O)O)cc2)C1 (configuration not stated),Percent Effect,"30.3 µM, […]",20.41%
CCS(=O)(=O)CCN(C)Cc1cc(C)ccc1OC,Percent Effect,"30.3 µM, […]",6.115%
CC(=O)NCC(=O)N1CCN(CCN(C)C)c2ncccc2C1.O=C(O)C(F)(F)F.O=C(O)C(F)(F)F,Percent Effect,"30.3 µM, […]",27.08%
COCC(=O)NC[C@@]1(COc2cccnc2)C[C@@H](O)[C@@H](O)C1.Cl,Percent Effect,"30.3 µM, […]",-3.857%
COC(=O)c1cccc(S(=O)(=O)NC(=O)COC2CCCC2)c1,Percent Effect,30 µM,-0.3864%
Clc1ccc(CN2CCN(Cn3nccc3-c3cccnc3)CC2)s1,Percent Effect,"30.3 µM, […]",56.59%
CC(C)(C)C(=O)N1CCN(Cn2nccc2-c2cccnc2)CC1,Percent Effect,"30.3 µM, […]",7.096%
c1cnc(N2CCN(Cn3nccc3-c3cccnc3)CC2)nc1,Percent Effect,"30.3 µM, […]",61.02%
c1cncc(-c2ccnn2CN2CCOCC2)c1,Percent Effect,"30.3 µM, […]",-9.601%
CC(C)(C)CCN1CCN(Cn2nccc2-c2cccnc2)CC1,Percent Effect,"30.3 µM, […]",14.91%
c1cncc(-c2ccnn2CN2CCC3(CC2)OCCO3)c1,Percent Effect,"30.3 µM, […]",24.88%
COc1ccc(CC2CN(C(=O)c3ocnc3C)CCO2)cc1 (configuration not stated),Percent Effect,"30.3 µM, […]",-6.657%
N#Cc1ccccc1C(=O)N1C[C@H](CO)C[C@H](CN2CCCC2)C1,Percent Effect,"30 µM, 30.03 µM",18.98%
Cc1nc2ccnn2c(C)c1CCC(=O)N1CCN(CCO)CC1,Percent Effect,30 µM,14.29%
CC(=O)N1CCCC(c2ccc(Cc3ccccc3)cn2)C1 (configuration not stated),Percent Effect,"30.3 µM, […]",-26.06%
Cc1nc(CN2CCO[C@H]3CN(C(=O)c4cscn4)C[C@H]32)cs1,Percent Effect,"30.3 µM, […]",38.15%
Cc1ccsc1CN1CCc2nc3ccsc3c(=O)n2CC1.Cl,Percent Effect,"30.3 µM, […]",14.2%
Nc1nc(NCCO)cc(N2CCc3c([nH]c4ccccc34)C2)n1,Percent Effect,"30.3 µM, […]",50.32%
CC(C)Cc1ncc2c(n1)CN(c1cc(NCCO)nc(N)n1)C2,Percent Effect,"30.3 µM, […]",22.17%
COc1ccc2[nH]c3c(c2c1)CN(c1cc(NCCO)nc(N)n1)CC3,Percent Effect,"30.3 µM, […]",13.82%
CC(=O)N1CCO[C@@H]2CN(Cc3ccccc3F)C[C@@H]2C1.O=C(O)C(F)(F)F,Percent Effect,"30.3 µM, […]",6.292%
O=C(NCc1cccs1)C1CNCC12CCOCC2.O=C(O)C(F)(F)F (configuration not stated),Percent Effect,"30.3 µM, […]",12.59%
CN(Cc1csc2ccccc12)C(=O)NC1CCS(=O)(=O)C1 (configuration not stated),Percent Effect,"30.3 µM, […]",11.38%
CC(C)CN1CCC(NC(=O)N(C)Cc2csc3ccccc23)CC1,Percent Effect,"30.3 µM, […]",39.03%
CCN1CCC(NC(=O)N(C)Cc2csc3ccccc23)CC1,Percent Effect,"30.3 µM, […]",82.94%
COc1ccc(CCC(=O)Nc2cccnc2N2CCCC2)cc1Br,Percent Effect,"30 µM, 30.03 µM",33.61%
Cc1ccc(CNC(=O)CN2CCOC(Cn3cncn3)C2)s1 (configuration not stated),Percent Effect,30 µM,21.75%
Cc1nc(Nc2nnc(C)s2)cc(C2CCCN2c2ccncn2)n1 (configuration not stated),Percent Effect,"30.3 µM, […]",-2.613%
CCC(NC(=O)C(C)(C)C)c1ccccc1C (configuration not stated),Percent Effect,"30.3 µM, […]",-8.319%
COCC(=O)N1CCN(C(=O)NC(C)C)CC2(CC(=O)N(C)C2)C1 (configuration not stated),Percent Effect,"30.3 µM, […]",56.1%
CC(C)CC(=O)N1CCN(C(=O)NC(C)C)CC2(CC(=O)N(C)C2)C1 (configuration not stated),Percent Effect,"30.3 µM, […]",-8.176%
CC(=O)N1CCN(C(=O)NC(C)C)CC2(CC(=O)N(C)C2)C1 (configuration not stated),Percent Effect,"30.3 µM, […]",6.648%
CCc1cnc(CN(C)C2CCN(CCCNS(C)(=O)=O)C2)o1 (configuration not stated),Percent Effect,"30.3 µM, […]",8.531%
c1csc(CCC2CCCCN2Cc2noc(C3CC3)n2)c1 (configuration not stated),Percent Effect,"30.3 µM, […]",-14.11%
CCC1CCCCCN1C(=O)c1ccc(N2CCC(O)CC2)cc1 (configuration not stated),Percent Effect,"30.3 µM, […]",32.16%
CCN1CCC2(CC1)OCCN2C(=O)c1cc(Cl)c(OC)c(Cl)c1.Cl,Percent Effect,"30.3 µM, […]",18.32%
CCN1CCC2(CC1)OCCN2C(=O)c1ccc(OC)c(Cl)c1.Cl,Percent Effect,"30.3 µM, […]",22.75%
CCCOc1c(Cl)cc(C(=O)N2CCOC23CCN(C)CC3)cc1Cl,Percent Effect,"30.3 µM, […]",88.42%
